# PubChem BioAssay AID1259372 (The Scripps Research Institute Molecular Screening Center, 2018)
# The campaign covered roughly 4,700 compounds. About 760 (16%) were called active. A selection follows. A number with no mark means an inactive call.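 How the source made its calls: active means inhibition above a cutoff derived from the DMSO control wells (cut at about 28% in these data); inactive means the rest.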
# Target: Microphthalmia-associated transcription factor (Homo sapiens) (UniProt O75030)
# Sequence (O75030 whole entry, looked up): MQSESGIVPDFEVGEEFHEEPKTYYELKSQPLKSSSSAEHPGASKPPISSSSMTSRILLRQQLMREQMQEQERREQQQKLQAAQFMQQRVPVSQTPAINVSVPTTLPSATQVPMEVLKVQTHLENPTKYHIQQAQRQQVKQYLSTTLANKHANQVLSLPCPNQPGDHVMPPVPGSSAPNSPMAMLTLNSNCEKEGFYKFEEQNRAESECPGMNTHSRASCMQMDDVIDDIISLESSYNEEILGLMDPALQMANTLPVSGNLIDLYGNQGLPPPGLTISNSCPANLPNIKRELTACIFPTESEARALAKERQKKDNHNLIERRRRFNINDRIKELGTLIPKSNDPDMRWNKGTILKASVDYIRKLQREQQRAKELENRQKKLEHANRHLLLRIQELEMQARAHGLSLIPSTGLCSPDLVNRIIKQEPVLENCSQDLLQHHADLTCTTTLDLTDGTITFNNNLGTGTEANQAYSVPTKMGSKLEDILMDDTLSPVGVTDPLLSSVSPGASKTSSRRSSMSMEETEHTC
# Experiment: MITF inhibitors, retest of hits, confirmation, biochemical, AlphaScreen, triplicate (AID 1259372)
# Conditions: AlphaScreen MITF homodimerization, biotin/His-MITF beads; at 2.6 µM; stronger effect = higher value
row,SMILES,inhibition
1,CCOc1cccc(C2C(C(=O)OCCOc3ccccc3)=C(C)NC3=C2C(=O)CCC3)c1 (configuration not stated),2.03%
2,O=C(C1CCN(Cc2nc3ccccc3[nH]2)CC1)N1CCN(c2ccccn2)CC1,0.24%
3,c1ccc(-n2cc(CN3CCOCC3)c(-c3ccc4c(c3)OCCO4)n2)cc1,13.2%
4,COc1cc(CN2CCN(Cc3ccco3)CC2)c([N+](=O)[O-])cc1OC,16.3%
5,CC(C)c1ccc(C2/C(=C(/O)c3ccccc3)C(=O)C(=O)N2CCN(C)C)cc1 (configuration not stated),4.9%
6,CCN1CCN(CC(O)COc2cccc(C(=O)OC)c2)CC1 (configuration not stated),-4.86%
7,CCCCC(=O)NCc1ccc(F)cc1,17.4%
8,Cc1ccc(NC(=O)CNCCCSc2ccccc2)cc1C,14.7%
9,CN(CCc1ccccn1)Cc1cccnc1,8.93%
10,CC(=O)NS(=O)(=O)c1ccc(-c2ccc(C=C(C#N)C#N)o2)cc1,-19.5%
11,COc1cccc(CN2CCC(C(=O)NCCc3ccccc3)CC2)c1,8.72%
12,Cc1n[nH]c(=O)nc1N/N=C/c1cccs1,35.1% (active)
13,Cc1ccc(C(C)C)c(OCC#CCN2CCNCC2)c1,7.61%
14,COC(=O)C(C)CN1CCN(Cc2ccc3c(c2)OCO3)CC1 (configuration not stated),1.84%
15,COc1ccc(OCCn2ccnc2C)cc1,-1.1%
16,O=C(O)CCCCC1SCC2NC(=O)NC21O (configuration not stated),116% (active)
17,O=S(=O)(c1ccc(F)cc1)N1CCN(Cc2ccccc2C(F)(F)F)CC1,3.94%
18,CCCS(=O)(=O)N1CCN(Cc2ccccc2Br)CC1,7.16%
19,C=CCc1cc(C)ccc1OCCCn1ccnc1,-1.07%
20,CCOc1ccc(OCCCCNCCO)cc1,10.6%
21,Cc1cc(NC(=O)CNCCCN(C)C)no1,2.39%
22,CC(C)(C)n1nnnc1C(c1ccc2ncccc2c1)N1CCSCC1 (configuration not stated),20.3%
23,CSc1ccc(CN2CCN(Cc3cccc(Oc4ccccc4)c3)CC2)cc1,6.75%

row,SMILES,inhibition
1,COc1cccc(/C=C(\C#N)c2nc3ccccc3[nH]2)c1OCc1ccc(Cl)cc1Cl,0.99%
2,CCS(=O)(=O)N1CCN(C2CCCCC2C)CC1 (configuration not stated),-1.17%
3,COc1cccc(-c2ncnn2-c2sc3c(c2C#N)CCCCC3)c1,-10.4%
4,COc1cc(CN2CCN(Cc3ccccc3Br)CC2)cc(OC)c1,9.11%
5,Cc1cc(NC(=O)CSc2ccc(-c3ccccn3)nn2)no1,49% (active)
6,c1ccc(CCCCNc2nccc(Nc3ccncn3)n2)cc1,-1.64%
7,CCN1CCN(CCCOc2ccc(C(C)=O)cc2OC)CC1,1.36%
8,Cn1c(-c2ccc(F)cc2)cnc1NCc1cccnc1,-19.5%
9,COc1cc(CN2CCN(Cc3ccc(Cl)cc3)CC2)c([N+](=O)[O-])cc1OC,5.78%
10,Cc1ccc(CN2CCN(Cc3ccncc3)CC2)cc1,15.2%
11,Cc1nc2sc(C(c3ccccc3Cl)N3CCC4(CC3)OCCO4)c(O)n2n1 (configuration not stated),13.8%
12,Fc1cccc(Cl)c1Cn1nnc(-c2ccncc2)n1,13.6%
13,CCN(CC(=O)NCc1ccc(Cl)cc1)Cn1nnc2ccccc21,0.75%
14,N#C/C(=C/c1ccc(-c2ccc3c(c2)C(=O)NC3=O)o1)C(=O)O,6.58%
15,Cc1ccc(OCCCCNCCN2CCOCC2)c(Br)c1,5.77%
16,Cc1cccnc1NC(=O)CSc1nnc(COc2ccc(C(C)C)cc2)n1C,5.99%
17,CCOc1ccccc1N1CCN(Cc2cc(OC)c(O)c([N+](=O)[O-])c2)CC1,32.4% (active)
18,CCN1CCN(CCOCCOc2ccccc2OCc2ccccc2)CC1,2.12%
19,N#Cc1ccc(/C=N/NC(=O)c2cc([N+](=O)[O-])cc([N+](=O)[O-])c2)cc1,3.87%
20,c1cc2c(cc1CN1CCN(C3CCCCC3)CC1)OCO2,-2.28%
21,COc1ccc(NC(=O)c2cc3n(n2)C(C(F)(F)F)CC(c2ccc(OC)c(OC)c2)N3)cc1OC (configuration not stated),-8.79%
22,COc1cc(CN2CCN(Cc3ccc(OC)c(OC)c3)CC2)cc(OC)c1,4.54%
23,C/C(N)=C(/C#N)C(=O)COC(=O)c1c2c(nc3ccccc13)/C(=C/c1ccco1)CC2,90.7% (active)

row,SMILES,inhibition
1,O=c1c2ccccc2ncn1CCCCOc1ccccc1F,15.3%
2,O=C(c1ccc2c(c1)C(=O)N(Cc1cccnc1)C2=O)c1ccc2c(c1)C(=O)N(Cc1cccnc1)C2=O,51.2% (active)
3,COc1ccc(C(=O)COC(=O)CNS(=O)(=O)/C=C/c2ccc(C)cc2)cc1OC,7.42%
4,CCCS(=O)(=O)N1CCN(C(C)C)CC1,10.5%
5,c1cc2c(cc1CNc1nc(Nc3ccc(N4CCOCC4)cc3)c3ncn(C4CCCCC4)c3n1)OCO2,71.3% (active)
6,COc1ccc(CN2CCN(Cc3cc(OC)c(OC)c(OC)c3)CC2)cc1,1.87%
7,COc1cc(CN2CCN(Cc3cc(OC)c(OC)cc3OC)CC2)cc(OC)c1,7.67%
8,Cc1ccc(C)n1C(Cc1ccccc1)C(=O)O (configuration not stated),17%
9,CCN(C(=O)Cc1nc(N)n[nH]1)C1(C(=O)Nc2ccc(C)cc2)CCCCC1,81.1% (active)
10,Cc1cc(NC(=O)/C=C/C(=O)N(CC(=O)NC2CCCC2)c2ccc(F)cc2)no1,10.1%
11,c1ccc(Oc2cccc(OCCCCn3cncn3)c2)cc1,-15.6%
12,COc1cc(OC)c(OC)cc1CN1CCN(Cc2ccc(F)cc2)CC1,-1.09%
13,CCN(CCN(C)C)Cc1c(Cl)cccc1Cl,-9.82%
14,CCc1ccc(OCCCCn2ccnc2)cc1,-7.12%
15,COc1ccc(CN2CCN(C3CCC(C)CC3)CC2)c(OC)c1OC (configuration not stated),2.96%
16,C[C@@H](OCc1ccccc1)[C@@H]1NC(=O)[C@H]2CN(C(=O)Nc3cccc(F)c3)CCN2C1=O,68.9% (active)
17,C=CCNC(=O)c1sc(=S)n(CC)c1N,0.63%
18,CN1CCC(N2CCN(c3ccccc3Cl)CC2)CC1,10.4%
19,CCN1CCN(CCCCOc2ccccc2F)CC1,6.76%
20,CCCS(=O)(=O)N1CCN(Cc2ccc(OC)c(OCc3ccccc3)c2)CC1,-0.41%
21,CN(C)c1cccc(Nc2ccc(-c3cccc(C=O)c3)cn2)c1,65.7% (active)
22,O=C(c1ccccc1)N1CCN(C2CCCC2)CC1,-3.05%
23,CC(NCCCN1CCOCC1)C(=O)Nc1ccccc1 (configuration not stated),5.64%

row,SMILES,inhibition
1,CC(=O)N1CCN(C(=O)c2ccc(N3CC4CC(C3)c3cccc(=O)n3C4)c(NC(=O)c3cccnc3)c2)CC1 (configuration not stated),-11.6%
2,Clc1ccc(CN2CCN(CC3CC=CCC3)CC2)cc1 (configuration not stated),-2.27%
3,Cn1c(=O)oc2cc(S(=O)(=O)N3CCC(C(=O)NC(C)(C)C)CC3)ccc21,-16.9%
4,NC(=O)COC(=O)/C=C/c1ccc(I)o1,57.8% (active)
5,CC(=O)c1ccc(NC(=O)C(C)NCc2ccc(C)cc2)cc1 (configuration not stated),3.11%
6,COc1ccc(C(CNCc2cc(=O)oc3cc4c(cc23)CCC4)N2CCOCC2)cc1 (configuration not stated),10.3%
7,CN1CCN(CCOCCOc2ccccc2Cl)CC1,6.9%
8,COc1ccc(COCC(O)CNCC(C)(C)CN(C)C)cc1OC (configuration not stated),3.01%
9,C=CCNCCOCCOc1cc(C)ccc1C(C)(C)C,7.1%
10,CCN(C(=O)Cc1nc(N)n[nH]1)C1(C(=O)Nc2ccccc2)CCCCC1,105% (active)
11,COc1cc(CN(CCN(C)C)Cc2ccccc2)cc(OC)c1,15.3%
12,COc1ccc(OC)c(CN2CCN(Cc3ccc(Cl)cc3)CC2)c1,7.55%
13,COc1ccc(CN2CCN(Cc3ccccc3OC)CC2)cc1Br,5.52%
14,Cc1ccc(C)c(OCCN2CCOCC2)c1C,15.2%
15,COc1ccc(CNCC2CN(CC(C)C)CCO2)cc1 (configuration not stated),10%
16,c1cncc(CCNc2ccc3ncc(-c4cc5ccccc5o4)n3n2)c1,2.68%
17,Cc1nc(NC(=O)c2cc(Br)ccc2Cl)sc1C,11%
18,CC(C)(C)NCCOCCOc1ccc(Cl)c(Cl)c1,4.77%
19,COc1ccc(CN2CCC(C(=O)N3CCN(Cc4ccccc4)CC3)CC2)cc1,13.8%
20,COC(=O)C1(C)NC(c2ccc(C)cc2)C2C(=O)N(c3ccc(F)cc3)C(=O)C21 (configuration not stated),11.8%
21,COc1ccccc1CN1CC(C)OC(C)C1 (configuration not stated),-2.69%
22,Fc1cccc(CN2CCN(C3CCC(c4ccccc4)CC3)CC2)c1 (configuration not stated),11.2%
23,COc1cccc(CN2CCN(Cc3ccc(C(F)(F)F)cc3)CC2)c1OC,1.8%

row,SMILES,inhibition
1,CCN1CCN(CC(=O)N/N=C/c2cccc(Cl)c2)CC1,2.25%
2,COC(=O)c1cccc(NS(=O)(=O)c2ccc3ccccc3c2)c1C,1.98%
3,Cc1cccc(CSc2n[nH]c(=O)[nH]c2=O)c1,-2.69%
4,O=C(CNCc1ccc(F)cc1)Nc1ccc(N2CCCC2)cc1,17.1%
5,CC1CCN(S(=O)(=O)c2ccc(Cl)c(C(=O)Nc3ccccc3[N+](=O)[O-])c2)CC1,16.1%
6,N#Cc1ccc(OCC(=O)Nc2nc(-c3ccccn3)cs2)cc1,22.3%
7,Cc1cnc(NCc2ccc3c(c2)OCO3)nc1Nc1ccccc1,-0.48%
8,COc1cc(N2CCOCC2)ccc1Nc1cc(Nc2ccccc2-n2cccn2)c(C(F)(F)F)cn1,31.5% (active)
9,C1=CC2CC1CC2CN1CCN(Cc2c[nH]c3ccccc23)CC1 (configuration not stated),-0.81%
10,COc1ccc(NC(=O)CN2CCN(C)CC2)c(OC)c1,13%
11,COc1ccc(Br)cc1CN1CCN(CCOCCO)CC1,-4.85%
12,CCCCCCOC(=O)c1cc(C(=O)OCCCCCC)c(C)nc1C,-4.67%
13,CC1CCC2C(=O)N(c3ccc(I)cc3)C(=O)C2C1 (configuration not stated),-5.9%
14,Cc1cccc(NC(=O)CNCCN2CCCCC2)c1C,7.31%
15,COc1ccc(Br)cc1CN1CCN(C(=O)c2cccnc2)CC1,8.4%
16,CSc1ccc(CN2CCN(S(=O)(=O)c3ccc([N+](=O)[O-])cc3)CC2)cc1,19.9%
17,COC(=O)c1sc(NC(=O)c2ccccc2C)c(C#N)c1C,-8.1%
18,CC1(C)CC(=O)C2=C(C1)Nc1ccccc1N(C(=O)Cc1ccccc1)C2c1ccc(-c2ccc([N+](=O)[O-])cc2)o1 (configuration not stated),12.3%
19,CC1CCCCC1NC(=O)CSc1nnc(-c2ccncc2)n1CCCN(C)C (configuration not stated),8.82%
20,Brc1cccc(CN2CCN(Cc3cccnc3)CC2)c1,5.44%
